Test results published in PubChem BioAssay (NCI).
The panel holds about 83,000 compounds, 20% with a hit somewhere; the sample as a whole holds those more often.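 Results are percent growth after 48 hours of single-concentration exposure. 100 means growth as in untreated cells, lower positive values show inhibition; negative values down to -100 show cell death.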 A number with no mark means an inactive call. Active and inactive are the calls of the source. How the source made its calls: active means growth percent below 10; inactive means the rest.

What was measured:
Experiment in all cases: NCI-60 one-dose screen, 48 h (100 = growth as untreated, 0 = no growth, -100 = all killed)
Settings in all cases: 10 µM unless noted
HCT-15 colon = test system: HCT-15 colon
HT29 colon = test system: HT29 colon
SNB-75 CNS = test system: SNB-75 CNS
SNB-19 CNS = test system: SNB-19 CNS
U251 CNS = test system: U251 CNS
PC-3 prostate = test system: PC-3 prostate
SK-MEL-5 melanoma = test system: SK-MEL-5 melanoma
UACC-62 melanoma = test system: UACC-62 melanoma
LOX IMVI melanoma = test system: LOX IMVI melanoma
SK-MEL-28 melanoma = test system: SK-MEL-28 melanoma

| SMILES | growth (HCT-15 colon) | growth (HT29 colon) | growth (SNB-75 CNS) | growth (SNB-19 CNS) | growth (U251 CNS) | growth (PC-3 prostate) | growth (SK-MEL-5 melanoma) | growth (UACC-62 melanoma) | growth (LOX IMVI melanoma) | growth (SK-MEL-28 melanoma) |
| --- | --- | --- | --- | --- | --- | --- | --- | --- | --- | --- |
| CCN(CC)CCCC(Nc1c2ccc(Cl)cc2nc2ccc(OC)cc12)c1ccncc1 (stereo not given) | 54.8% | 43.7% | 87% | 81% | 79.3% | 66.6% | 88.4% | 103% | 63% | 85.6% |
| CN1CCN(c2ccc(Nc3ncc4[nH]c(=O)n(Cc5ccccc5N)c4n3)cc2)CC1 | 106% | 80.2% | 39.9% | 107% | 100% | 83.1% | 101% | 97.6% | 88.7% | 111% |
| O=C(CN1C(=O)NC2NC(=O)NC21)N/N=C/c1cccc([N+](=O)[O-])c1 (stereo not given) | 100% | 107% | 80% | 98.8% | 111% | 106% | 100% | 88.8% | 98.1% | 111% |
| CN1CCN(Cc2ccc(NC(=O)c3cncc(C#Cc4c(N)ncc5c(F)cccc45)c3)cc2C(F)(F)F)CC1 | -83.7% (active) | -77.1% (active) | -81% (active) | -97% (active) | -88.4% (active) | -69.2% (active) | -87.2% (active) | -93.3% (active) | -96.1% (active) | -86.5% (active) |
| CCN(CC)CCN1C(=O)c2c(c(C)c3c(oc4cc(OC)ccc43)c2C)C1=O | 101% | 96.8% | 77.2% | 87.6% | 55.5% | 92% | 95.8% | 102% | 83.1% | 76.1% |
| CCN(CC)CCCNc1cc(OC)cc2cccnc12 | 99.7% | 91.6% | 111% | 109% | 94.8% | 93.8% | 95.3% | 110% | 97.2% | 126% |
| O=C(Nc1ccccc1)Nc1ccccc1CNc1nc(Nc2ccc(OCCN3CCCC3)cc2)ncc1Cl | 41.4% | 13.8% | 90% | 70.6% | 38.7% | 76.1% | 57.2% | 86.1% | -68.3% (active) | 78.5% |
| O=C1CCC(C(=O)N/N=C/c2ccc([N+](=O)[O-])cc2)N1 (stereo not given) | 98.9% | 104% | 75.4% | 99.9% | 102% | 95.3% | 104% | 100% | 91.9% | 111% |
| CCCCCN(CCCCC)CC(O)c1c(Cl)ccc2ccccc12 (stereo not given) | 55.8% | 31.4% | 92% | 92.3% | 80.3% | 75.2% | 72.8% | 59.7% | 71.6% | 97.3% |
| CNC(=O)c1cc(Oc2ccc3nc(NC(=O)Nc4ccc(F)cc4F)sc3c2)ccn1 | 84% | 58.8% | 19.2% | 71.1% | 37% | 65.9% | 39% | 65.1% | 52.1% | 52.1% |
| COc1cc(/C=C2\CN(S(=O)(=O)c3ccc(C)cc3)C/C(=C\c3cc(CN4CCCC4)c(O)c(OC)c3)C2=O)cc(CN2CCCC2)c1O | -2.28% (active) | -60.7% (active) | 34.3% | 15.6% | -74.5% (active) | -20.2% (active) | -17.5% (active) | 34.3% | -92.5% (active) | 10.3% |
| CC1(C)CC[C@]2(CO)CC[C@]3(C)C(=CC[C@@H]4[C@@]5(C)CCNCC(C)(C)[C@@H]5CC[C@]43C)[C@@H]2C1 | 5.97% (active) | 12% | 79.4% | 96.9% | 56.6% | 59% | 71.6% | 94.2% | 76% | -29% (active) |
| COc1cc(/C=C2\C(=O)N(CCOc3cc(O)c4c(=O)cc(-c5ccccc5)oc4c3)c3ccccc32)cc(OC)c1O | 28% | 136% | 44.9% | 65.3% | 39.7% | 76.2% | 68.1% | 24.6% | 36.7% | 83.6% |
